Reference: PubChem BioAssay (NCI)
This is part of a sample that, as a whole, favours compounds with a hit. Of some 83,000 tested, about 20% had one in any assay.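 For each line, cells grew in 96-well plates with the test compound present at a single concentration for 48 hours.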 Unmarked numbers belong to inactive results. Activity calls are given as the source filed them.

What follows are molecules tested on HCT-116 colon (assay: NCI-60 one-dose screen, 48 h (100 = growth as untreated, 0 = no growth, -100 = all killed)). Conditions: 10 µM.
Description: Growth inhibition of the HCT-116 human tumor cell line is measured as a screen for anti-cancer activity. Cells are grown in 96 well plates and exposed to the test compound for 48 hours. Compounds are tested at a single concentration, which is 10^-5 M for most compounds. The reported endpoint is percent growth (GI% or GIPRCNT), where numbers from 0 - 100% represent growth inhibition, and numbers from -100% - 0 represent cell death. For example, a value of 40 represents 60% growth inhibition. A value of 0 means no net growth occurred over the course of the experiment. A value of -40 indicates 40% of cells at the beginning of the experiment died by the end of the experiment. A value of -100 means all cells are dead at the end of the experiment.
NCI-60 Human Tumor Cell Lines Screen was performed using the standard one-dose NCI protocol, which is described in more detail at https://dtp.cancer.gov/discovery_development/nci-60/default.htm.
Compounds with GIPRCNT values below 10 were considered active. Activity score was based on GIPRCNT using the following formula: […]
Score is 0 for GIPRCNT values of 100 or above, 50 for GIPRCNT values of 0, and 100 for GIPRCNT values of -100.

Compound	growth
COc1ccc(N=Nc2cc(OC)c(OC)c(OC)c2)cc1	80.5%
O=C(O)c1ccc(-n2cc(CNc3ccc(Oc4ccccc4)cc3)c(-c3ccccc3)n2)cc1	88.5%
N#Cc1c(-c2ccc(Cl)cc2)cc(-c2cc(O)ccc2O)nc1N	19.8%
COc1cc(/C=C2\CCCC3=C2N=C2SC(C)=CN2C3c2cc(OC)c(OC)c(OC)c2)cc(OC)c1OC (stereo not given)	-86.2% (active)
Cc1ccc(-n2c(C)nn3c(=O)c4c5c(sc4nc23)CN(C)CC5)cc1	93.5%
CCOC(=O)c1cc(C(=O)c2cc(OC)c(OC)c(OC)c2)n2ncc3ccccc3c12	50.8%
CC(=O)[C@@]12O[C@](C)(c3ccccc3)O[C@@H]1CC1C3CCC4=CC(=O)CC[C@]4(C)C3CC[C@@]12C (stereo not given in full)	48.2%
C/C=C/C1=CN2C(=O)c3cc(OC4OC(C)C(NC)C(C)(O)C4O)c(C)c(O)c3N=C[C@@H]2C1 (stereo not given in full)	1.59% (active)
C=CCn1c(SCC(=O)Nc2ccc(C(=O)/C=C/c3ccc(OC)cc3)cc2)nnc1-c1ccc(OC)c(OC)c1	55.5%
COc1ccc2nc(-c3ccc(Cl)cc3)cc(-c3nnc(SC/C(=N\O)c4ccccc4)n3-c3ccccc3)c2c1	67.9%
CC(C)=CCC/C(C)=C/CC/C(C)=C/CC/C=C(\C)CC/C=C(\C)CCC(=O)Nc1ccn(C2OC(CO)C(O)C2(F)F)c(=O)n1 (stereo not given)	20.3%
O=C1CC(=O)N(C(=O)c2nn(-c3ccc(Cl)cc3)cc2O)N1	22.1%
CCN(CC)CCN1c2nc3ccccc3cc2Sc2cc3ccccc3nc21	-45.4% (active)
CCCC1(CN2c3ccccc3Sc3ccc(Cl)cc32)CCN(CC)C1 (stereo not given)	-100% (active)
CCn1c(SC/C(=N/O)c2ccccc2)nnc1-c1ccccc1	101%
CCOc1ccccc1/C=N\N=C(\N)N/N=C/c1ccccc1OCC	24.9%
C(=N\Nc1ncnc2sc3c(c12)CCNC3)/c1cccc2ccccc12	8.77% (active)
COc1cc(C(=O)/C(C)=C/c2c[nH]c3ccccc23)cc(OC)c1OC	2.11% (active)
C=CCn1c(SCC(=O)Nc2ccc(C(=O)/C=C/c3cc(OC)c(OC)c(OC)c3)cc2)nnc1-c1cc(-c2ccc(Cl)cc2)nc2ccccc12	50%
O=C1c2c(c(=O)[nH]c3ccccc23)CCN1Cc1ccccc1	94.8%

Compound	growth
NC(N)=N/N=C(\c1ccccc1)C(O)c1ccccc1 (stereo not given)	100%
N#Cc1cnn(C(=O)c2nn(-c3ccc(Cl)cc3)cc2O)c1N	6.75% (active)
Cc1cc(CCNC=O)c(C)c2c1sc1ccccc12	94%
c1ccc(CCCCc2ccc3ccccc3n2)cc1	96%
CN(C)CCOc1cccc(NC2=C(Cl)C(=O)C(Nc3cccc(OCCN(C)C)c3)=C(Cl)C2=O)c1	-89.4% (active)
COc1cc2ncnc(NC3CCC(O)CC3)c2cc1OC (stereo not given)	91.4%
C[C@]12CC[C@@H]3c4ccc(OS(=O)(=O)O)cc4CC[C@H]3[C@@H]1CC[C@@H]2NS(=O)(=O)c1ccc(-c2ccccc2)cc1	36.2%
COc1cc(C(=O)/C=C/c2c[nH]c3ccccc23)cc(OC)c1OC	12.2%
O=c1[nH]c(=O)n(C2C[C@H](O)[C@@H](CO)O2)cc1C(F)(F)F (stereo not given in full)	106%
O=S(=O)(NCCCNc1nccc(-c2cn(-c3ccccc3)nc2-c2ccc(Cl)c(O)c2)n1)c1ccccc1	53.1%
c1cncc(-c2csc(-c3c[nH]c4ccccc34)n2)c1	82.6%
COc1ccc(/C=c2\sc3n(c2=O)C(c2cc(OC)c(OC)c(OC)c2)C=C(c2ccc(OC)c(OC)c2)N=3)cc1OC (stereo not given)	89.4%
O=c1c(Br)ccc(Br)cc1Br	-88.1% (active)
CNC(=O)c1cc(Oc2ccc3c(c2)sc2nc(-c4ccc(N)cc4)cn23)ccn1	6.01% (active)
COc1ccc(C(=O)CSc2nc(-c3cc(OC)ccc3OC)cc(-c3ccc(OC)cc3)c2C#N)cc1	94%
COc1cc(/C=C/c2cc(/C=C/c3ccc(O)c(OC)c3)n(C(=O)Nc3ccc(C)cc3)n2)ccc1O	1.6% (active)
CCOC(=O)C1=CSC2=NC3=C(CCC/C3=C\c3cc(OC)c(OC)c(OC)c3)C(c3cc(OC)c(OC)c(OC)c3)N12 (stereo not given)	19.2%
Cc1c(C(N)=O)sc2c1c(=O)n(Cc1ccccc1)c1nnc(-c3ccc(Br)cc3)n21	12.4%
COc1cc(-c2nn(-c3cccc(NC(=O)CCN4CCN(c5ccccc5)CC4)c3)cc2-c2ccncc2)ccc1Cl	11.8%
NC1=CC(=O)C(=O)c2cccnc21	86.6%
